In all, about 72,000 compounds went through this assay and about 710 (0.99%) were called active. Inconclusive results (about 7%) are left out. Calls come from the whole dose curve; as a rule, active = well fitted inhibition curve with a large enough effect; inconclusive = small, poorly fitted or top-dose-only effect; inactive = no such curve, though single readings can be large or run the other way. Shown is part of a subset that was picked to be rich in actives. A call without a number means that no potency is given here.
Test: qHTS Assay for Inhibitors of the ERK Signaling Pathway using a Homogeneous Screening Assay; note: nearly all actives have a fitted effect of over 55% in size
Details: HEK293-V1b, vasopressin-stimulated pERK AlphaScreen; series mostly up to 57.5 µM
Outline: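 V1b-HEK293 cells; cpd 30 min 37C; 25 nM vasopressin 5 min; lyse 10 min; AlphaScreen beads 5 hr RT. Normalized to DMSO basal and 25 nM vasopressin; AC50 by Hill fit.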
Potency is the fitted concentration of half-maximal effect.

| SMILES | Potency | activity, negative = inhibition |
| --- | --- | --- |
| C[C@@H](N)[C@@H](C)Cc1ccccc1 |  | -2.1% [at 11.5 µM] (inactive) |
| Clc1ccc(C2[C@H]3CN(CC4CCCCC4)[C@H](c4ccccc4)C34CC2(c2cccnc2)C4)cn1 (some centres undefined) | inactive |  |
| C=CC(=C)CCC=C(C)C | inactive |  |
| Cc1ccc(S(=O)(=O)NC(=O)NN2C[C@H]3CCC[C@@H]3C2)cc1 | inactive |  |
| O=C(O)c1ccc(C(=O)c2ccccc2C(=O)O)cc1C(=O)O |  | 14.2% [at 11.5 µM] (inactive) |
| FC(F)(F)c1ccccc1-c1cc(NCc2ccccc2)ncn1 | inactive |  |
| COc1cc(OC)c2c(c1Cl)OC1(C2=O)C(O)=CC(=O)CC1C (centres undefined) | inactive |  |
| COc1cccc(-c2nc(Nc3ccncc3)c3ccccc3n2)c1 | 15.8 µM (active) |  |
| Cc1cccc(CNc2cc(-c3ccccc3Cl)ncn2)c1 | inactive |  |
| Fc1cccc(/C=N\N=C/c2cccc(F)c2)c1 | inactive |  |
| CC1=C(/C=C/C(C)=C/C=C/C(C)=C/C=C/C=C(C)/C=C/C=C(C)/C=C/C2=C(C)CCCC2(C)C)C(C)(C)CCC1 | inactive |  |
| CN(C(=O)CN(CCO)CC(=O)N(C)C(C)(C)Cc1ccccc1)C(C)(C)Cc1ccccc1 | inactive |  |
| COC(=O)C1=C(C)NC2=C(C(=O)c3ccccc32)C1c1ccc(-c2ccc(C(=O)O)cc2)o1 (centres undefined) | 25.1 µM (active) |  |
| O=C(c1ccco1)N1CCN(C(=O)C2CC(c3ccc(Cl)c(Cl)c3)=NO2)CC1 (centres undefined) | 20 µM (active) |  |
| Cc1c(C)c2c(c(C)c1O)CC[C@@](C)(CN1CCN(c3cc(N4CCCC4)nc(N4CCCC4)n3)CC1)O2 | inactive |  |
| O=C(O)COc1nsnc1N1CCOCC1 | inactive |  |
| O=C(c1ccco1)N1CCN(c2cccc(Cl)c2)CC1 | inactive |  |
| CC(C)[C@H]1CC[C@@H](C)C[C@H]1O | inactive |  |
| C=C[C@](C)(O)CCC1C(=C)CCC2[C@@](C)(CO)CCC[C@@]12C (some centres undefined) | inactive |  |
| COc1ccccc1-c1nnc(SCC(=O)N2CC(C)CC(C)C2)o1 (centres undefined) | inactive |  |
| Cc1cc(/C=N/n2cnnc2)c(C)n1-c1ccc2ncccc2c1 | 15.8 µM (active) |  |
| COC(=O)CC1C(C)(C)C(OC(C)=O)C2CC3=C4CC(=O)OC(c5ccoc5)[C@]4(C)CCC3[C@@]1(C)C2=O (some centres undefined) | inactive |  |

| SMILES | Potency | activity, negative = inhibition |
| --- | --- | --- |
| N#CC1=C(N)Oc2cc(O)ccc2C1C1CCCCC1 (centres undefined) | 25.1 µM (active) |  |
| COC1C[C@@H](O[C@@H]2C(C)C(=O)OC(C)C(C)C(O)C(C)C(=O)[C@@]3(CO3)CC(C)C(OC3OC(C)CC(N(C)C)C3O)C2C)OC(C)[C@@H]1O (some centres undefined) | inactive |  |
| CCC[C@@H]1C[C@@]1(CCC)C(NC(=O)c1ccc(-c2ccccc2)cc1)c1cccc(Cl)c1 (some centres undefined) | inactive |  |
| N#CC1=C(N)OC2=C(C(=O)CCC2)C1C1CC=CCC1 (centres undefined) | inactive |  |
| O=C(Oc1cc(OC(=O)c2ccccc2)c2c(c1)OC(c1ccc(OC(=O)c3ccccc3)c(OC(=O)c3ccccc3)c1)[C@@H](OC(=O)c1ccccc1)C2)c1ccccc1 (some centres undefined) | inactive |  |
| CCCN(C/C=C\I)[C@@H]1CCc2cccc(O)c2C1 | inactive |  |
| O=C(NC1CCCCC1)C1c2ccccc2C(=O)N1Cc1ccco1 (centres undefined) | inactive |  |
| C=C1C(=O)C23C(O)C1CCC2[C@]12COC3(O)C(O)C1C(C)(C)CC[C@H]2O (some centres undefined) | inactive |  |
| Nc1nc(N)c2[nH]c(CNc3ccc(C(=O)O)cc3)nc2n1 |  | -2.04% [at 11.5 µM] (inactive) |
| CCC[C@@H]1C[C@@]1(CCC)C(NS(=O)(=O)c1cccc2cccnc12)c1ccc(Cl)cc1 (some centres undefined) | inactive |  |
| C=CCn1c(CSc2nc3ccccc3s2)nnc1SCC(=O)NCc1ccco1 | inactive |  |
| COc1ccc(OC)c(NC(=O)CSc2nc3cccnc3n2C)c1 | 20 µM (active) |  |
| CN1CC(=O)N=C1N | inactive |  |
| COc1ccc(-c2nc(SCC(=O)N3CCOCC3)n[nH]2)cc1 | inactive |  |
| C=CC(=O)OCCOCCOCCOCCOC(=O)C=C | inactive |  |
| NS(=O)(=O)c1cc(Cl)c(Cl)c(S(N)(=O)=O)c1 | inactive |  |
| CCC(C)C(N)C1=NC(C(=O)NC(CC(C)C)C(=O)NC(CCC(=O)O)C(=O)NC(C(=O)NCCCCC2NC(=O)C(CC(N)=O)NC(=O)C(CC(=O)O)NC(=O)C(Cc3cnc[nH]3)NC(=O)C(Cc3ccccc3)NC(=O)C(C(C)CC)NC(=O)C(CCCN)NC2=O)C(C)CC)CS1 (centres undefined) | inactive |  |
| CC(C)C1=CC2=CC[C@@H]3[C@](C)(CO)CCC[C@]3(C)C2CC1 (some centres undefined) | inactive |  |
| O=C(NCc1cccs1)c1ccc2c(c1)ncn2C1CCCC1 | inactive |  |
| CCC(CCC(C)C1CCC2C3CC=C4CC(O)CC[C@@]4(C)C3CC[C@@]12C)C(C)C (some centres undefined) | inactive |  |
| Cc1nc2ccccc2c(=O)n1CCCn1ccnc1 | inactive |  |
| CCCOC(=O)c1[nH]c2c(c1C)C(=O)CC(c1cc(OC)c(OC)c(OC)c1)C2 (centres undefined) | 25.1 µM (active) |  |

| SMILES | Potency | activity, negative = inhibition |
| --- | --- | --- |
| COc1ccc(C2CC(=O)c3c(O)cc(OC4OC(COC5OC(C)C(O)C(O)C5O)C(O)C(O)C4O)cc3O2)cc1O (centres undefined) | inactive |  |
| Cc1ccc(S(=O)(=O)Nc2ccc3ncccc3c2)cc1 | inactive |  |
| O=C(NCCN1CCOCC1)c1ccc2c(c1)ncn2C1CCCC1 | 25.1 µM (active) |  |
| C=CC(=O)c1ccc2ccccc2c1 | 10 µM (active) |  |
| COCCn1c(=O)c(-c2cc(F)cc(F)c2)nc2cncnc21 | inactive |  |
| O=C(NCCN1CCOCC1)c1c(F)c(F)c(F)c(F)c1F | inactive |  |
| COc1ccc(CCC(=O)c2c(O)cc(OC3OC(CO)C(O)C(O)C3O[C@@H]3OC(C)C(O)C(O)C3O)cc2O)cc1O (some centres undefined) | inactive |  |
| O=C(O)C(O)[C@@](O)(Cc1ccc(O)cc1)C(=O)O (some centres undefined) | inactive |  |
| Cc1oc2nc(SCC(=O)NCc3cccnc3)nc(N)c2c1C | inactive |  |
| C=CCn1c(SCC(=O)Nc2nc3ccccc3s2)nnc1-c1ccccc1O | 15.8 µM (active) |  |
| Cc1ccc(OCC(=O)Nc2ccc(-c3nnc(-c4ccco4)o3)cc2)cc1 | inactive |  |
| O=C1OC(C(O)CO)C(O)=C1O (centres undefined) | inactive |  |
| COC(=O)[C@@H]1C[C@@]2(O)[C@H](O)[C@H](O)[C@H](O)C[C@H]2N1Cc1ccc(C(C)(C)C)cc1 | inactive |  |
| COc1ccc(CC(=O)Nc2ccc(-c3nnc(-c4ccccc4)o3)cc2)cc1 | inactive |  |
| CC(=O)OC1CCC2(O)CC1(C)CCC1C2CC1(C)C (centres undefined) | inactive |  |
| O=C(c1csnn1)N1CCC2(CCN(Cc3nccs3)CC2)CC1 | inactive |  |
| COc1ccccc1-c1nnc(SCC(=O)Nc2cc(C)on2)o1 | inactive |  |
| COC(=O)C1=C(C)NC(=O)NC1/C=C/c1ccccc1 (centres undefined) | inactive |  |
| O=C(O)CS(=O)c1ccc2c3c(cccc13)C(=O)c1ccccc1-2 (centres undefined) |  | 22.7% [at 11.5 µM] (inactive) |
| Cc1cc(OCC(=O)O)c(Cl)cc1Cl |  | -16.5% [at 11.5 µM] (inactive) |
